Assay results as given in paper PMC7862700, “An all-to-all approach to the identification of sequence-specific readers for epigenetic DNA modifications on cytosine”.

What was measured:
Experiment in all cases: DAPPL (digital affinity profiling via proximity ligation, sequencing); 10 mM Tris-HCl pH 7.5, 50 mM NaCl, 1 mM DTT, 4% glycerol, room temperature, 30 min; GST-TFs on glutathione beads, 16-mer random dsDNA library, 0.1% formaldehyde crosslink after washing; high values mean tight binding
FEV = target: T1, FEV (Homo sapiens, UniProt Q99581 1-238); settings: protein: recombinant; tags: N-terminal GST; dsDNA, one strand shown
T1 sequence: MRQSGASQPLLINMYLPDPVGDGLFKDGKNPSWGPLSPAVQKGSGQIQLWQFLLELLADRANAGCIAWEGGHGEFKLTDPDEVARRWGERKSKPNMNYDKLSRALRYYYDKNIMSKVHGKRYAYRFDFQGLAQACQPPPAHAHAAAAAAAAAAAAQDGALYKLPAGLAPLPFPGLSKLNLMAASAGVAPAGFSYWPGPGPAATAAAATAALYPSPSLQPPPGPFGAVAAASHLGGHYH
Procedure, shortened: (§1)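 A tag-only sample was pooled with DNA-barcoded human transcription factors that had been expressed in yeast as GST fusions and captured on glutathione beads. The pools were incubated for 30 min at room temperature with 200 nmole of a random double-stranded 16-mer DNA library in Tris/NaCl/DTT/glycerol buffer, then washed, crosslinked with 0.1% formaldehyde, proximity-ligated (BsaI/T4 ligase, 1 h, 37 °C), PCR-amplified and sequenced on an Illumina NextSeq500. Binding signal is each hexamer's read frequency for a factor divided by its frequency for the tag-only sample.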

ETV5 = ETV5 (Homo sapiens, UniProt P41161 1-510); settings: protein: recombinant; tags: N-terminal GST; dsDNA, one strand shown
Procedure, shortened: as §1

HSF1 = HSF1 (Homo sapiens, UniProt Q00613 1-529); settings: protein: recombinant; tags: N-terminal GST; chain copies: 3; dsDNA, one strand shown
Procedure, shortened: as §1

SPIC = target: T2, SPIC (Homo sapiens, UniProt Q8N5J4 1-248); settings: protein: recombinant; tags: N-terminal GST; dsDNA, one strand shown
T2 sequence: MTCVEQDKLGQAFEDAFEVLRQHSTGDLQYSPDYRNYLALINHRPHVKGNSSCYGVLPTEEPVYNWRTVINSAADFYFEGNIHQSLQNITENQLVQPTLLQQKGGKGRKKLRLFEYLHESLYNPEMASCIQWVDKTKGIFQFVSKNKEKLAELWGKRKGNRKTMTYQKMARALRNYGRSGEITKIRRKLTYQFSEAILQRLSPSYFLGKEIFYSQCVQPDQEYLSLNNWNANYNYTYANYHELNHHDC
Procedure, shortened: as §1

ELF4 = ELF4 (Homo sapiens, UniProt Q99607 1-663); settings: protein: recombinant; tags: N-terminal GST; dsDNA, one strand shown
Procedure, shortened: as §1

ELK4 = target: T3, ELK4 (Homo sapiens, UniProt P28324-2 1-405); settings: protein: recombinant; tags: N-terminal GST; dsDNA, one strand shown
T3 sequence: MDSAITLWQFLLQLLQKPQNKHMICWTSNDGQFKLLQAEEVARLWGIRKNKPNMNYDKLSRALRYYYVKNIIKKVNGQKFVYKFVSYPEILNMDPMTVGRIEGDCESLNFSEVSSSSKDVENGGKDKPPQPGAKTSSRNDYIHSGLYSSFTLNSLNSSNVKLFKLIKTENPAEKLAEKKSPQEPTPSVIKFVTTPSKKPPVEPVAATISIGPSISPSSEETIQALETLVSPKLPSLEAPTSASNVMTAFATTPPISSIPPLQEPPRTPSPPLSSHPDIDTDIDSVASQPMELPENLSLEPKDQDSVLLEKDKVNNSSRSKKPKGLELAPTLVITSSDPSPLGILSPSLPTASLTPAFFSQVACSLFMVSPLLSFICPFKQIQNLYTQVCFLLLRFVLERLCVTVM
Procedure, shortened: as §1

ETV2 = target: T4, ETV2 (Homo sapiens, UniProt O00321 1-342); settings: protein: recombinant; tags: N-terminal GST; dsDNA, one strand shown
T4 sequence: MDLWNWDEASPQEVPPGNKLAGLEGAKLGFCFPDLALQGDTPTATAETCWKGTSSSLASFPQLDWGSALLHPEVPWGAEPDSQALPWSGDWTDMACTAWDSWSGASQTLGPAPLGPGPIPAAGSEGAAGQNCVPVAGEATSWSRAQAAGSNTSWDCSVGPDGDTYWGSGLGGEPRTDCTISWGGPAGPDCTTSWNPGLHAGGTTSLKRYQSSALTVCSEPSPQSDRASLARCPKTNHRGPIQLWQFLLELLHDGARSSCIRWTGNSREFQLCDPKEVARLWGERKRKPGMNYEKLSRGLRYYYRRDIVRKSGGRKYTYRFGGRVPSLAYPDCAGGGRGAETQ
Procedure, shortened: as §1

ELF3 = target: T5, ELF3 (Homo sapiens, UniProt P78545 1-371); settings: protein: recombinant; tags: N-terminal GST; dsDNA, one strand shown
T5 sequence: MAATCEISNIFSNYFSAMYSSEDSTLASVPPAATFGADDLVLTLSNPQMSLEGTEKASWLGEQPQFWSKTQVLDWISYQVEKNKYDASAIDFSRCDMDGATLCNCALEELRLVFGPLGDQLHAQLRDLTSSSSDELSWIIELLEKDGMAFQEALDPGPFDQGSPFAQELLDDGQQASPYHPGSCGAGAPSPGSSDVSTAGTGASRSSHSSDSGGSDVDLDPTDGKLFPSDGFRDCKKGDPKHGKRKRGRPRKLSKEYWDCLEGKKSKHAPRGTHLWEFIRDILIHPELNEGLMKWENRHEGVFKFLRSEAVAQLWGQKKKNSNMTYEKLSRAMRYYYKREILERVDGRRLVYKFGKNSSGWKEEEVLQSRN
Procedure, shortened: as §1

CRX = CRX (Homo sapiens, UniProt O43186 1-299); settings: protein: recombinant; tags: N-terminal GST; dsDNA, one strand shown
Procedure, shortened: as §1

ETV1 = ETV1 (Homo sapiens, UniProt P50549 1-477); settings: protein: recombinant; tags: N-terminal GST; dsDNA, one strand shown
Procedure, shortened: as §1

Sequence of ETV5 (P41161 whole entry): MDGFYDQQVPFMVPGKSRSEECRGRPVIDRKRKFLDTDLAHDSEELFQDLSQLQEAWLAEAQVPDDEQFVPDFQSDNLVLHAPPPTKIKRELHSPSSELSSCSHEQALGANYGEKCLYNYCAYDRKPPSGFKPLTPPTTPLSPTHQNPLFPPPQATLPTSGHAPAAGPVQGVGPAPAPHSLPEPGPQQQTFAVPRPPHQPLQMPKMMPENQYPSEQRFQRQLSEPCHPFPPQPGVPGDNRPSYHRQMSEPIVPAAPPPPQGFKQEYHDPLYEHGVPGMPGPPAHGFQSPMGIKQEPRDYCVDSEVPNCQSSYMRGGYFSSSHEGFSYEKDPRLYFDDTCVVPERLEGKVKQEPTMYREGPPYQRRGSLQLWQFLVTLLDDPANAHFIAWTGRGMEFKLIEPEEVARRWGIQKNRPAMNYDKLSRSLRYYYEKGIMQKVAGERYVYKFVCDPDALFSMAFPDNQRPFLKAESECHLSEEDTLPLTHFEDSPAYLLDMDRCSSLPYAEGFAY
Sequence of HSF1 (Q00613 whole entry): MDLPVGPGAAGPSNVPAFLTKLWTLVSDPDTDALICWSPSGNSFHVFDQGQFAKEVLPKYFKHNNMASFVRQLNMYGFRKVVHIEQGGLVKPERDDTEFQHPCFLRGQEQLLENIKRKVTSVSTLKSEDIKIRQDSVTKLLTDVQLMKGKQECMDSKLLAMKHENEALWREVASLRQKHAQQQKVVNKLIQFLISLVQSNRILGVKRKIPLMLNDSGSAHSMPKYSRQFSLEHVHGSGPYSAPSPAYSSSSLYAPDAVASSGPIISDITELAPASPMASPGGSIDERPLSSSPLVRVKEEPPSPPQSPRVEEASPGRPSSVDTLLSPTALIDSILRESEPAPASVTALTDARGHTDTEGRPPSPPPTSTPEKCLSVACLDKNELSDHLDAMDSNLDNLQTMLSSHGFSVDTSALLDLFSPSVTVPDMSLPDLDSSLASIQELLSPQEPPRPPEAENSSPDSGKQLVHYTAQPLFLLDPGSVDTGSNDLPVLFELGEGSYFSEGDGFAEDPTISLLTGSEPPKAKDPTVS
Sequence of CRX (O43186 whole entry): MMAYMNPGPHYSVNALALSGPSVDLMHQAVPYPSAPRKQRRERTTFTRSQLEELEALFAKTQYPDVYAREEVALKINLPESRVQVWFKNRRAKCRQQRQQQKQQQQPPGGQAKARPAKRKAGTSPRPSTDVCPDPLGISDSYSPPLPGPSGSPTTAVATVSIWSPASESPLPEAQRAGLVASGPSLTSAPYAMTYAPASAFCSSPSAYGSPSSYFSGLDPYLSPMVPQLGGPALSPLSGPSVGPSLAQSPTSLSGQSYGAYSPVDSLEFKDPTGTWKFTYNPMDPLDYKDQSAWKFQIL
Sequence of ETV1 (P50549 whole entry): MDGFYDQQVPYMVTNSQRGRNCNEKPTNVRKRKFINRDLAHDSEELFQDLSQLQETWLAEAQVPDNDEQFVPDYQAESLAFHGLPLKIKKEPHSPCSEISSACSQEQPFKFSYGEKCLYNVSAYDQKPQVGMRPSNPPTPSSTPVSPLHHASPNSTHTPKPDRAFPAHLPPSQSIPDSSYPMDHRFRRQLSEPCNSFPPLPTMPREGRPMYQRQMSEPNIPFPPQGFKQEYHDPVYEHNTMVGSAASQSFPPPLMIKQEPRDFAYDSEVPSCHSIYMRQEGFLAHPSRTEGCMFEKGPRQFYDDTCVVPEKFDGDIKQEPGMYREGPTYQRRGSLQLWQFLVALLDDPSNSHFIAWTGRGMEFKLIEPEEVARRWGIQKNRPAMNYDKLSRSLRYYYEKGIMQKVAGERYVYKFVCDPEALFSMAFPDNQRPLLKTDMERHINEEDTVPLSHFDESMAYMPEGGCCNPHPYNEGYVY
Sequence of ELF4 (Q99607 whole entry): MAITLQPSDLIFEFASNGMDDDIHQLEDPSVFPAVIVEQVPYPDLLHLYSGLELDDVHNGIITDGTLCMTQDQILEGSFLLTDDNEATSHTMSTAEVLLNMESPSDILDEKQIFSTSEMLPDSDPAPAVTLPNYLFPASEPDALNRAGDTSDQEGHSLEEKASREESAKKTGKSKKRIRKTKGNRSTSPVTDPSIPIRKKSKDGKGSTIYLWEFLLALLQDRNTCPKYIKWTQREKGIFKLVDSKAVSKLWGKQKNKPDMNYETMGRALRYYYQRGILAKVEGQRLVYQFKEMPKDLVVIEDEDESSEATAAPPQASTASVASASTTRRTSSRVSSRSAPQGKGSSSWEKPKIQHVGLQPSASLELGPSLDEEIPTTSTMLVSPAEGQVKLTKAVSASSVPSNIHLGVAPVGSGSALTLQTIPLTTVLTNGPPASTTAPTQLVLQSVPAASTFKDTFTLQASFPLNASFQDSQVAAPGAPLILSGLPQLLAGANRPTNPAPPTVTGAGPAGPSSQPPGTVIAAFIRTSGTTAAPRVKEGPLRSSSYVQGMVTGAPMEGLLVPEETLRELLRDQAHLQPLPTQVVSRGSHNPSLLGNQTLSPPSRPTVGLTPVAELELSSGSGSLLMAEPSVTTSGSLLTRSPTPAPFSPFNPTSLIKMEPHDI

## TTTGTT
FEV
  binding signal: 1.19 fold enrichment (6-mer frequency, TF over GST control)
ETV5
  binding signal: 1.25 fold enrichment (6-mer frequency, TF over GST control)
HSF1
  binding signal: 1.3 fold enrichment (6-mer frequency, TF over GST control)
SPIC
  binding signal: 1.29 fold enrichment (6-mer frequency, TF over GST control)
ELF4
  binding signal: 1.3 fold enrichment (6-mer frequency, TF over GST control)
ELK4
  binding signal: 1.46 fold enrichment (6-mer frequency, TF over GST control)
ETV2
  binding signal: 1.33 fold enrichment (6-mer frequency, TF over GST control)
ELF3
  binding signal: 1.35 fold enrichment (6-mer frequency, TF over GST control)
CRX
  binding signal: 1.46 fold enrichment (6-mer frequency, TF over GST control)
ETV1
  binding signal: 1.25 fold enrichment (6-mer frequency, TF over GST control)
